Rows were chosen to be rich in hits. Some 3.3% of all compounds tested hit in one or more screens of this group.
AmpC inh detg – inhibitors of E. coli AmpC beta-lactamase with detergent; 370,000 compounds, 0.041% hits; AmpC hydrolysis of nitrocefin, absorbance 480 nm, 0.01% Triton; AID 485294; P00811; Potency, µM (titrated, usually from 114 µM), without a hit: top-dose activity change, negative = inhibition, most hits filed as inhibitors;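 note: 0% = no-compound wells and -100% = no-enzyme wells; nearly all actives have a fitted effect of over 25% in size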
Target sequence (P00811 whole entry, looked up): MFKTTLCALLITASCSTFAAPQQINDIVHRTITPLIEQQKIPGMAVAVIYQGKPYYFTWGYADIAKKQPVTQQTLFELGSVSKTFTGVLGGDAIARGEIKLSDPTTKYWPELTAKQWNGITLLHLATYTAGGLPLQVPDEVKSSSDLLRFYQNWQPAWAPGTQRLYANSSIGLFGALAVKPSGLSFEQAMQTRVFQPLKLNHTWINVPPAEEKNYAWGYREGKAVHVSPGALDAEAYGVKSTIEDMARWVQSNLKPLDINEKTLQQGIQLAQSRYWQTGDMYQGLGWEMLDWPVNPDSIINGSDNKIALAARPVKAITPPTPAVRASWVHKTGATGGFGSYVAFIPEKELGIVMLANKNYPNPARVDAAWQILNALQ
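AmpC (5.3 nM in the dispensed reagent) in 20 mM phosphate pH 7.0 with 0.01% (detergent screen) or 0.0001% Triton X-100 was preincubated with compounds for 15 min at room temperature. Nitrocefin was then added from an 800 uM solution, and hydrolysis was followed at 480 nm.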
AmpC inh no detg – inhibitors of E. coli AmpC beta-lactamase without detergent. P00811. AmpC nitrocefin hydrolysis, absorbance 480 nm, 0.0001% Triton. Potency, µM (series often up to 57.1 µM), inactives show at the top dose activity change, negative = inhibition, actives largely listed as inhibitors. 330,000 compounds, 0.52% hits. AID 485341;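 note: plate controls were no compound for no effect and no enzyme for full effect; nearly all actives have a fitted effect of over 20% in size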
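AmpC (5.3 nM in the dispensed reagent) in 20 mM phosphate pH 7.0 with 0.01% (detergent screen) or 0.0001% Triton X-100 was preincubated with compounds for 15 min at room temperature. Nitrocefin was then added from an 800 uM solution, and hydrolysis was followed at 480 nm.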
Sm TGR inh – blocks Schistosoma mansoni thioredoxin glutathione reductase; Q962Y6; purified TGR, DTNB reduction, TNB absorbance 405 nm; Potency, µM (doses to about 114 µM), for the others: at the highest dose activity change, negative = inhibition, actives largely listed as inhibitors; 360,000 compounds, 3% hits; note: nearly all actives have a fitted effect of over 60% in size
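TGR 20 nM + NADPH 100 uM (dispensed conc.), cpd preinc 15 min RT; start with NADPH (500 uM addition) then DTNB (15 mM addition). Kinetic TNB absorbance, 405 nm filter. Four-parameter Hill fit across titration.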
* hit, by the source's call; ? = inconclusive; nt = no result shown; [ ] = another dose, or the depositor's remark. Calls come from the whole dose curve; as a rule, active = well fitted curve in the direction sought with a large enough effect; inconclusive = small, poorly fitted or top-dose-only effect, or another doubt; inactive = no such curve, though single readings can be large; an effect the other way counts as inactive or inconclusive. Unless noted, % is set by controls: 0 for no effect and ±100 for the full control effect; potency is the fitted concentration of half-maximal effect.

SMILES	AmpC inh detg	AmpC inh no detg	Sm TGR inh
O=C(Nc1ccc2nc(-c3ccco3)[nH]c2c1)c1cccs1	3%	-41%	25µM*
CCOc1ccccc1-n1c(CN2CCN(C(=O)c3ccco3)CC2)nc2ccccc2c1=O	-3%	34%	25µM*
COc1ccc(Cl)cc1NC(=O)c1c(NCc2ccc(C)o2)sc2c1CCCC2	-7%	nt	28µM*
COc1ccccc1CNC(=O)Cn1c(-c2ccc(F)cc2)cc(C(C)=O)c1C	4%	nt	15%
CCOC(=O)Nc1ccc(NS(=O)(=O)c2ccc(C)cc2)cc1	-9%	-32%	-22%
C#Cc1ccc([C@@H]2C=C(C(=O)NCc3ccccc3)O[C@H](OCc3ccc(CO)cc3)C2)cc1	2%	-36%	?
COc1ccc(-c2nc(S(=O)(=O)c3ccc(C)cc3)c(N3CCCCC3)o2)cc1	9%	nt	10µM*
CCCN(CCC)C(=O)Cn1c(=O)n(-c2ccccc2)c(=O)c2c3c(sc21)CCCC3	18%	nt	-4%
CCCCn1nc(C(=O)NCc2ccccc2CN2CCCC2)c2ccccc2c1=O	-13%	44%	-18%
COc1ccccc1-c1c(C)nn2c(-c3ccccc3)cc(-c3ccccc3)nc12	18%	nt	11%
COc1ccc(C(C)=O)cc1CC(=O)NC1CCCCCC1	-16%	-11%	-1%
Cc1cc(C(=O)OCC(=O)NC2CCCC2)c2ccccc2n1	-8%	-22%	-9%
CCCn1cc(S(=O)(=O)c2cccc(Cl)c2)c(=O)c2cc(F)c(N3CCCC3)cc21	3%	nt	4%
Cc1ccc(NC(=O)c2cc(S(=O)(=O)NC3CCCCCC3)ccc2F)cc1F	1%	nt	2%
Cc1cc(C)n(C2CC(=O)N(c3cccc(Cl)c3)C2=O)n1 (stereo not drawn)	-10%	-34%	25µM*
CN(C)S(=O)(=O)c1cccc(NC(=O)C2Cc3ccccc3CN2C(=O)c2ccco2)c1 (stereo not drawn)	2%	-14%	18µM*
CCC(=O)N1CCc2cc(S(=O)(=O)NC(CC(C)C)C(=O)Nc3cccc(C)c3C)ccc21 (stereo not drawn)	0%	nt	9%
c1ccc2c(c1)ncn2CCn1cnc2ccccc21	-6%	-13%	-8%[11.4 µM]
CCOC(=O)c1sc(NC(=O)CSc2nnc(-c3ccco3)n2CC)c(C(=O)OCC)c1C	1%	?	20µM*
COCCCNC(=S)Nc1ccc2nc(N3CCOCC3)cc(C)c2c1	-1%	-13%	?
O=C(c1ccco1)N1N=C(c2ccc(Br)cc2)CC1c1ccco1 (stereo not drawn)	1%	-25%	-18%
COc1ccc(CN(Cc2ccco2)C(=O)COc2ccccc2OC)cc1	23%	nt	4%
COc1ccc(C)cc1NC(=O)CSc1nnc(-c2ccccn2)n1Cc1ccco1	3%	66%	10%
CCOC(=O)N1CCN(CCC(=O)Nc2cccc(F)c2)CC1	12%	nt	8%
COc1ccc(OC)c(S(=O)(=O)Nc2cc3c(C(C)=O)c(C)oc3c3ccccc23)c1	6%	nt	-25%
SMILES	AmpC inh detg	AmpC inh no detg	Sm TGR inh
Cc1ccc(C(=O)OCC(=O)Nc2ccc3c(c2)OCO3)c(O)c1	?	-12%	0%
COc1ccc(CCN2C(=O)N(c3ccc(C)cc3)C(=O)C2CC(=O)Nc2ccc(F)cc2)cc1 (stereo not drawn)	-4%	nt	-1%
COc1cccc(NC(=S)NC(=O)c2cccnc2)c1	-13%	-26%	11µM*
Cc1ccc(S(=O)(=O)CCc2nnc(NC(=O)CCl)s2)cc1C	2%	-13%	5µM*
Cc1ccc(N2C(=O)CC(N3CCN(c4ccc(F)cc4)CC3)C2=O)c(C)c1 (stereo not drawn)	-14%	-2%	-31%
CC(=O)c1cc(O)c2ccccc2c1O	-12%	-38%	8.9µM*
O=C(COC(=O)CCC(=O)c1ccc(Cl)cc1)NCc1ccco1	?	12%	18µM*
Cc1ccc(CNC(=O)Cn2c3ncccc3c(=O)n2-c2ccc(C)cc2)cc1	-2%	nt	-3%
COc1ccc(CNc2nc(-c3ccccc3)nn2S(=O)(=O)c2ccccc2)cc1	-8%	nt	8%
Cc1ccc(NC(=O)C2CC(=O)Nc3ncnn32)cc1Cl (stereo not drawn)	?	-25%	9%
CSc1ncc(/C=C2/C(=O)NC(=O)N(C3CCCCC3)C2=O)cn1	2%	-8%	5µM*
COc1ccc(C(c2c(O)cc(C)n(Cc3ccco3)c2=O)N2CCCCC2)cc1OC (stereo not drawn)	22%	nt	7.9µM*
CC(C)Oc1ccc(CNC(=O)Nc2ccc3c(c2)N(C)C(=O)c2ccccc2S3)cc1	10%	nt	1%
Cc1ccc(NC(=O)CS(=O)Cc2nc(-c3ccc(C)cc3)oc2C)cc1 (stereo not drawn)	-4%	35%	-23%
CCOc1ccccc1-n1nnnc1SCC(=O)N1CCCC1=O	nt	-5%	nt
O=C(O)C1(c2ccccc2)CCN(S(=O)(=O)c2ccc(Cl)cc2)CC1	-12%	-24%	0%
COc1cccc(C2=NS(=O)(=O)N(C)C(C(=O)Nc3cccc(O)c3)=C2)c1	25%	nt	3%
COc1ccccc1/C=C/C=N/NC(=O)c1cc(-c2ccco2)[nH]n1	-3%	?	7.1µM*
CCC(Oc1ccc(F)cc1)C(=O)Nc1nc(-c2ccc(F)cc2)ns1 (stereo not drawn)	23%	nt	42%
COc1ccc(OC)c2c1sc(=NC(=O)c1cccc(N3C(=O)CCC3=O)c1)n2C	?	40µM*	-2%
CCOC(=O)c1ccc(NC(=O)Cc2ccc(-n3c(CC)nc4cccnc43)cc2)cc1	5%	nt	-3%
COc1cc(NC(=O)CC2C(=O)N(c3cccc(C)c3)C(=O)N2Cc2ccco2)cc(OC)c1 (stereo not drawn)	2%	nt	50µM*
COc1cccc2cc(C(=O)C3=C(O)C(=O)N(Cc4ccco4)C3c3cccnc3)oc12 (stereo not drawn)	?	-23%	25µM*
COc1ccc(-c2csc(NC(=S)NC(=O)/C=C/c3ccco3)n2)cc1Br	8%	-26%	-32%
CCCCSCCCNC(=O)CS(=O)Cc1nc(-c2cccc(C)c2)oc1C (stereo not drawn)	3%	206%	45µM*
SMILES	AmpC inh detg	AmpC inh no detg	Sm TGR inh
COc1cccc(NCc2nnc3n2CCCCC3)c1	17%	nt	5%
O=C(Cn1ccc(NC(=O)OCc2ccccc2)nc1=O)NCc1ccccn1	4%	0%	4%
Cc1ccc2cc(C3CC(c4ccco4)=NN3S(C)(=O)=O)c(Cl)nc2c1 (stereo not drawn)	-8%	40%	11µM*
COc1ccc(Cl)cc1NC(=O)c1cnc2sccn2c1=O	?	3.5µM*	0%
Cc1ccc(S(=O)(=O)c2nc(Cc3ccccc3)oc2N2CCOCC2)cc1	?	-14%	0.79µM*
Cc1ccc(-c2nc(CS(=O)CC(=O)NCCN3CCOCC3)c(C)o2)cc1 (stereo not drawn)	?	-1%	-20%
CCc1nnc(SCC(=O)Nc2cccc(C(F)(F)F)c2)c2cc3oc(C)cc3n12	-6%	nt	-3%
CC(C)OCCCNC(=O)C(=O)Nc1c2c(nn1-c1ccccc1)CS(=O)(=O)C2	6%	nt	-1%
Cc1cccc2cc(CN(CCCN3CCOCC3)Cc3nnnn3C(C)(C)C)c(=O)[nH]c12	?	29%	?
COCCN(C(=O)c1cc(-c2ccco2)nc2ccccc12)c1c(N)n(Cc2ccccc2)c(=O)[nH]c1=O	nt	-12%	nt
COc1cccc(-c2nc(CS(=O)(=O)CC(=O)N3CCCCC3)c(C)o2)c1	2%	30%	?
Cc1cccc(CSc2nnc(-c3ccco3)n2C)c1	-9%	-14%	0%

Compound activity (PubChem)
